Measurements published in PubChem BioAssay (NCI).
This is part of a sample that, as a whole, favours compounds with a hit. Of some 83,000 tested, about 20% had one in any assay.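 Activity criterion: percent growth below 10, measured after cells in 96-well plates were exposed to a single compound concentration for 48 hours.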 A number with no mark means an inactive call. Calls of active or inactive are those of the source.

How the values were obtained:
Assay in all cases: NCI-60 one-dose screen, 48 h (100 = growth as untreated, 0 = no growth, -100 = all killed)
Details in all cases: 10 µM unless noted
NCI-H23 lung = system: NCI-H23 lung
NCI-H226 lung = system: NCI-H226 lung
NCI-H322M lung = system: NCI-H322M lung
HOP-62 NSCLC = system: HOP-62 NSCLC
NCI-H460 lung = system: NCI-H460 lung
HOP-92 NSCLC = system: HOP-92 NSCLC
NCI-H522 lung = system: NCI-H522 lung
A549/ATCC NSCLC = system: A549/ATCC NSCLC
786-0 renal = system: 786-0 renal
COLO 205 colon = system: COLO 205 colon
DU-145 prostate = system: DU-145 prostate
K-562 leukemia = system: K-562 leukemia
MALME-3M melanoma = system: MALME-3M melanoma
MDA-MB-231 breast = system: MDA-MB-231 breast
RXF 393 renal = system: RXF 393 renal
SF-268 CNS = system: SF-268 CNS
SF-295 CNS = system: SF-295 CNS
SF-539 CNS = system: SF-539 CNS
UACC-257 melanoma = system: UACC-257 melanoma
M14 melanoma = system: M14 melanoma

Row | SMILES | growth (NCI-H23 lung) | growth (NCI-H226 lung) | growth (NCI-H322M lung) | growth (HOP-62 NSCLC) | growth (NCI-H460 lung) | growth (HOP-92 NSCLC) | growth (NCI-H522 lung) | growth (A549/ATCC NSCLC) | growth (786-0 renal) | growth (COLO 205 colon) | growth (DU-145 prostate) | growth (K-562 leukemia) | growth (MALME-3M melanoma) | growth (MDA-MB-231 breast) | growth (RXF 393 renal) | growth (SF-268 CNS) | growth (SF-295 CNS) | growth (SF-539 CNS) | growth (UACC-257 melanoma) | growth (M14 melanoma)
1 | Cc1nc(N)sc1-c1ccnc(Nc2ccc(N3CCOCC3)cc2)n1 | 43.1% | 35.6% | 51.4% | 11.4% | 15.9% | 34.9% | 11.6% | 21.9% | 34.5% | 1.1% (active) | 33.2% | 59.1% | 47.8% | 29.5% | 18.3% | 28.5% | 25.3% | 25.6% | 71.9% | 36.8%
2 | CCOc1ccc(N=C(C)Nc2ccc(OCC)cc2)cc1 | 102% | 110% | 124% | 109% | 102% | 81.9% | 128% | 95.3% | 104% | 102% | 114% | 99.6% | 117% | 118% | 113% | 88.8% | 107% | 118% | 104% | 101%
3 | CCN1CCN(Cc2ccc(-c3cc4c(N[C@H](C)c5ccccc5)ncnc4[nH]3)cc2)CC1 | 42.3% | 50.9% | -2.25% (active) | 28.5% | 21.9% | 21.4% | 6.19% (active) | 17.5% | 50.3% | -21.4% (active) | 40.5% | 5.11% (active) | 1.62% (active) | 30.3% | 26.4% | 52% | 68.8% | 60.5% | -5.38% (active) | 7.83% (active)
4 | Cn1cnc2c(F)c(Nc3ccc(Br)cc3F)c(C(=O)NOCCO)cc21 | 22% | 56.6% | 18.9% | 32.7% | 62.6% | -4.91% (active) | 60.9% | 30.9% | 67.4% | -2.54% (active) | 64.2% | 49.4% | -2.35% (active) | 34.9% | 19.5% | 70.8% | 76.3% | 62.6% | -25.8% (active) | 2.5% (active)
5 | O=C(Cc1ccc(/C=C/C(=O)c2ncc[nH]2)cc1)Nc1ccc(Br)cc1 | 34.8% | 46.5% | 58.1% | 3.97% (active) | -3.31% (active) | 77.4% | 13.2% | 39.4% | -27% (active) | 20.7% | 19.9% | 1.86% (active) | 74.4% | 10% | 19.4% | 22.2% | 26.9% | -51.1% (active) | 69.8% | 31.4%
6 | CN(C[C@@H]1COCCO1)S(=O)(=O)Nc1ccc2ccc3ncc(-c4cnn(C)c4)cc3c(=O)c2c1 | 30.6% | 40.9% | 26.3% | 36.4% | 35% | 16.9% | 11.2% | 48.1% | 41.3% | 49.3% | 44% | 39.5% | 46% | 49.5% | -2.79% (active) | 35% | 19.3% | 0.172% (active) | 69.3% | 35.3%
7 | FC(F)(F)c1ccc(CNc2ccc(Cc3c[nH]c4ncc(Cl)cc34)cn2)cn1 | 23.7% | 9.04% (active) | 33.2% | 23.1% | 44.5% | 37.7% | 9.44% (active) | 5.16% (active) | -49.3% (active) | -72.4% (active) | 61.2% | 12.4% | 15.9% | 24.5% | -7.15% (active) | 27.7% | 13.6% | 19.3% | 7.18% (active) | 11.5%
8 | O=C(Nc1cn[nH]c1-c1nc2ccc(CN3CCOCC3)cc2[nH]1)NC1CC1 | 23.5% | 6.37% (active) | 37.6% | -9.72% (active) | 34.4% | -2.75% (active) | 11.5% | 48.6% | 13.6% | -39% (active) | 41% | 12.7% | 51.8% | 1.37% (active) | -56.5% (active) | 23.8% | -10.5% (active) | -60.9% (active) | 59.7% | 34%
9 | CCn1cc(-c2ccnc3[nH]c(-c4cccc(CN(C)C)c4)cc23)c(-c2ccc(NC(=O)N(C)C)cc2)n1 | 17.6% | 32.3% | 38.7% | 15% | 9.19% (active) | -13.3% (active) | 6.18% (active) | 14.9% | 35.1% | -26.9% (active) | 40.2% | 1.59% (active) | 46.9% | 14% | -24.8% (active) | 33.5% | 16.1% | 5.58% (active) | 40.8% | 21.4%
10 | C#Cc1cccc(Nc2ncnc3cc4c(cc23)OCCOCCOCCO4)c1 | 80.5% | 71.3% | 1.86% (active) | 56.1% | 76.6% | 49.4% | 0.957% (active) | 42.7% | 51.7% | 86.8% | 47.8% | 36.2% | 84.8% | 67.4% | 40.7% | 51.6% | 39.6% | 80.5% | 38.9% | 49.2%
11 | CCN(CC)CCOc1ccc(/C(=C(\C)c2ccc(Cl)cc2)c2ccc(Cl)cc2)cc1 | 60.7% | 102% | 87.3% | 95.2% | 36.4% | 80.5% | 81.7% | 45.2% | 60.2% | 8.85% (active) | 97.2% | 7.09% (active) | 87.2% | 84.3% | 51.2% | 80.7% | 65.2% | 67% | 96.1% | 71%
12 | Cn1cnc(-c2cc3nccc(Oc4ccc(NC(=S)NC(=O)Cc5ccccc5)cc4F)c3s2)c1 | 72.5% | 54.5% | 108% | 78.9% | 93.5% | 50.2% | 41.5% | 53.9% | 98.1% | 89% | 104% | 6.69% (active) | 86.3% | 81.2% | 87.1% | 84.3% | 52.5% | 58.7% | 60.5% | 96.5%
13 | Cn1cc(-c2ccc(F)c(C(F)(F)F)c2)nc1C1CCN(c2ncnc3[nH]ncc23)CC1 | 72.3% | 55.3% | 75.3% | 52.1% | 76.9% | 65.3% | 47.8% | 50.4% | 69.1% | 84.4% | 77.3% | 77.8% | 76.5% | 72.5% | 56.7% | 44.7% | 70.8% | 51.5% | 74.3% | 83.4%
14 | COc1ccc(-c2ccc3ncc4c(c3c2)n(-c2ccc(N3CCNCC3)c(C(F)(F)F)c2)c(=O)n4C)cn1 | -71.6% (active) | -66.4% (active) | -89.6% (active) | -72% (active) | -82.9% (active) | -83.2% (active) | -61.7% (active) | -83.2% (active) | -81.1% (active) | -73.9% (active) | -89.4% (active) | -48.2% (active) | -75.3% (active) | -77.4% (active) | -83.2% (active) | -76.3% (active) | -91.8% (active) | -84.7% (active) | -72.2% (active) | -83.2% (active)
15 | NC(=O)c1c(OCc2c(F)cc(Br)cc2F)nsc1NC(=O)NCCCCN1CCCC1 | 21.2% | 9.08% (active) | 15.4% | -29.7% (active) | -23.1% (active) | -1.17% (active) | -61.8% (active) | -15.6% (active) | -57.2% (active) | -78.7% (active) | 22.6% | -46.8% (active) | -79.8% (active) | -38.1% (active) | -81.9% (active) | 11.7% | -81% (active) | -92% (active) | -80.3% (active) | -76.1% (active)
16 | CC[C@H](CO)Nc1nc(NCc2ccccc2)c2ncn(C(C)C)c2n1 | 63.5% | 76% | 61.3% | 48.2% | 47.8% | 65.4% | 48.8% | 56% | 57.6% | 47.1% | 53.9% | 58.5% | 87.4% | 75.6% | -22.3% (active) | 70.9% | 59.8% | 57.2% | 91.6% | 71.8%
